Experimental data taken from PMC11006913.

Legend:
Test in all cases: PBM; 200 nM protein, PBS
Settings in all cases: dsDNA, one strand shown
HESX1 [1] = target: HESX1 (Homo sapiens, UniProt Q9UBX0 95-180, R165K)
SHOX [2] = target: SHOX (Homo sapiens, UniProt O15266 103-189)
ALX4 = ALX4 (Homo sapiens, UniProt Q9H161 200-286, Q225E)
HESX1 [3] = target: HESX1 (Homo sapiens, UniProt Q9UBX0 95-180)
MSX2 = MSX2 (Homo sapiens, UniProt P35548 130-214, R199I)
ALX1 [4] = target: ALX1 (Homo sapiens, UniProt Q15699 118-204, L144V)
Chain of ALX1 (Homo sapiens, UniProt Q15699 118-204, L144V) (Q15699 118-204 L144V): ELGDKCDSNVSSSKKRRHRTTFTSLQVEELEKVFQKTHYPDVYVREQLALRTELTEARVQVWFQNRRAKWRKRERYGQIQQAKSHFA

ALX3 [5] = target: ALX3 (Homo sapiens, UniProt O95076 139-225, N203Q)
Chain of ALX3 (Homo sapiens, UniProt O95076 139-225, N203Q) (O95076 139-225 N203Q): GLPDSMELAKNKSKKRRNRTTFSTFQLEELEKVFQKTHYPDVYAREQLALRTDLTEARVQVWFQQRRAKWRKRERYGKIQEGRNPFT

SHOX [6] = target: SHOX (Homo sapiens, UniProt O15266 103-189, R173C)
Chain of SHOX (Homo sapiens, UniProt O15266 103-189, R173C) (O15266 103-189 R173C): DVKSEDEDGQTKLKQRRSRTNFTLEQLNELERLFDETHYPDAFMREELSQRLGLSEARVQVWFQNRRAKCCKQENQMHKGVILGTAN

ALX1 [7] = target: ALX1 (Homo sapiens, UniProt Q15699 118-204, L144R)
Chain of ALX1 (Homo sapiens, UniProt Q15699 118-204, L144R) (Q15699 118-204 L144R): as the sequence (Q15699 118-204 L144V) above, with V27R counted along it

ALX3 [8] = target: ALX3 (Homo sapiens, UniProt O95076 139-225)
Chain of ALX3 (Homo sapiens, UniProt O95076 139-225) (O95076 139-225): as the sequence (O95076 139-225 N203Q) above, with Q65N counted along it

PROP1 [9] = target: PROP1 (Homo sapiens, UniProt O75360 56-141)
Chain of PROP1 (Homo sapiens, UniProt O75360 56-141) (O75360 56-141): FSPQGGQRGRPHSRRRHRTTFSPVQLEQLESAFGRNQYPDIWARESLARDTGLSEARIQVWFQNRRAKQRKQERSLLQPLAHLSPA

HESX1 [10] = target: HESX1 (Homo sapiens, UniProt Q9UBX0 95-180, R109Q)
Chain of HESX1 (Homo sapiens, UniProt Q9UBX0 95-180, R109Q) (Q9UBX0 95-180 R109Q): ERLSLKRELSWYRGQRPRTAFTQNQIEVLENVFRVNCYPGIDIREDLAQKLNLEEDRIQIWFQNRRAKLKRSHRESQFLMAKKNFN

PROP1 [11] = target: PROP1 (Homo sapiens, UniProt O75360 56-141, R99H)
Chain of PROP1 (Homo sapiens, UniProt O75360 56-141, R99H) (O75360 56-141 R99H): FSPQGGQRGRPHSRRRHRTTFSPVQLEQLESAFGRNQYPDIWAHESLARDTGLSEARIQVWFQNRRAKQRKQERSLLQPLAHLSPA

ALX3 [12] = target: ALX3 (Homo sapiens, UniProt O95076 139-225, L168Q)
Chain of ALX3 (Homo sapiens, UniProt O95076 139-225, L168Q) (O95076 139-225 L168Q): as the sequence (O95076 139-225 N203Q) above, with L30Q, Q65N counted along it

HESX1 [13] = target: HESX1 (Homo sapiens, UniProt Q9UBX0 95-180, P111T)
Chain of HESX1 (Homo sapiens, UniProt Q9UBX0 95-180, P111T) (Q9UBX0 95-180 P111T): as the sequence (Q9UBX0 95-180 R109Q) above, with Q15R, P17T counted along it

ALX3 [14] = target: ALX3 (Homo sapiens, UniProt O95076 139-225, L168V)
Chain of ALX3 (Homo sapiens, UniProt O95076 139-225, L168V) (O95076 139-225 L168V): as the sequence (O95076 139-225 N203Q) above, with L30V, Q65N counted along it

PROP1 [15] = target: PROP1 (Homo sapiens, UniProt O75360 56-141, F88S)
Chain of PROP1 (Homo sapiens, UniProt O75360 56-141, F88S) (O75360 56-141 F88S): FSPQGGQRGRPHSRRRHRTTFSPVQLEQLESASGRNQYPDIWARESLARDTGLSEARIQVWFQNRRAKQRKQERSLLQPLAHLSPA

HESX1 [16] = target: HESX1 (Homo sapiens, UniProt Q9UBX0 95-180, F115L)
Chain of HESX1 (Homo sapiens, UniProt Q9UBX0 95-180, F115L) (Q9UBX0 95-180 F115L): as the sequence (Q9UBX0 95-180 R109Q) above, with Q15R, F21L counted along it

ALX1 [17] = target: ALX1 (Homo sapiens, UniProt Q15699 118-204)
Chain of ALX1 (Homo sapiens, UniProt Q15699 118-204) (Q15699 118-204): as the sequence (Q15699 118-204 L144V) above, with V27L counted along it

ALX3 [18] = target: ALX3 (Homo sapiens, UniProt O95076 139-225, N203S)
Chain of ALX3 (Homo sapiens, UniProt O95076 139-225, N203S) (O95076 139-225 N203S): as the sequence (O95076 139-225 N203Q) above, with Q65S counted along it

Chain of HESX1 (Homo sapiens, UniProt Q9UBX0 95-180) (Q9UBX0 95-180): as the sequence (Q9UBX0 95-180 R109Q) above, with Q15R counted along it
Chain of HESX1 (Homo sapiens, UniProt Q9UBX0 95-180, R165K) (Q9UBX0 95-180 R165K): as the sequence (Q9UBX0 95-180 R109Q) above, with Q15R, R71K counted along it
Chain of SHOX (Homo sapiens, UniProt O15266 103-189) (O15266 103-189): as the sequence (O15266 103-189 R173C) above, with C71R counted along it
Chain of MSX2 (P35548 130-214 R199I): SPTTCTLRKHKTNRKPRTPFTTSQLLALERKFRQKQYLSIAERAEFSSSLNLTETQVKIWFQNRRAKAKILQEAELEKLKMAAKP
Chain of ALX4 (Q9H161 200-286 Q225E): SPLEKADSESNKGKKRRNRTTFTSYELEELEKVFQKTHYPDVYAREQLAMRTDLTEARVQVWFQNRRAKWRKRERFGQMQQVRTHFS

Sequence | binding signal (HESX1 [1]) | binding signal (SHOX [2]) | binding signal (ALX4) | binding signal (HESX1 [3]) | binding signal (MSX2) | binding signal (ALX1 [4]) | binding signal (ALX3 [5]) | binding signal (SHOX [6]) | binding signal (ALX1 [7]) | binding signal (ALX3 [8]) | binding signal (PROP1 [9]) | binding signal (HESX1 [10]) | binding signal (PROP1 [11]) | binding signal (ALX3 [12]) | binding signal (HESX1 [13]) | binding signal (ALX3 [14]) | binding signal (PROP1 [15]) | binding signal (HESX1 [16]) | binding signal (ALX1 [17]) | binding signal (ALX3 [18])
GCAATTAA | 12.6 upbm affinity estimate (log intensity, higher = more binding, comparable within an allelic series) | 12.1 upbm affinity estimate (log intensity, higher = more binding, comparable within an allelic series) | 13.3 upbm affinity estimate (log intensity, higher = more binding, comparable within an allelic series) | 12.7 upbm affinity estimate (log intensity, higher = more binding, comparable within an allelic series) | 13.2 upbm affinity estimate (log intensity, higher = more binding, comparable within an allelic series) | 11.6 upbm affinity estimate (log intensity, higher = more binding, comparable within an allelic series) | 8.37 upbm affinity estimate (log intensity, higher = more binding, comparable within an allelic series) | 9.65 upbm affinity estimate (log intensity, higher = more binding, comparable within an allelic series) | 11.3 upbm affinity estimate (log intensity, higher = more binding, comparable within an allelic series) | 12.4 upbm affinity estimate (log intensity, higher = more binding, comparable within an allelic series) | 11.5 upbm affinity estimate (log intensity, higher = more binding, comparable within an allelic series) | 9.34 upbm affinity estimate (log intensity, higher = more binding, comparable within an allelic series) | 11.6 upbm affinity estimate (log intensity, higher = more binding, comparable within an allelic series) | 10.7 upbm affinity estimate (log intensity, higher = more binding, comparable within an allelic series) | 11.2 upbm affinity estimate (log intensity, higher = more binding, comparable within an allelic series) | 10.2 upbm affinity estimate (log intensity, higher = more binding, comparable within an allelic series) | 7.72 upbm affinity estimate (log intensity, higher = more binding, comparable within an allelic series) | 7.72 upbm affinity estimate (log intensity, higher = more binding, comparable within an allelic series) | 12.2 upbm affinity estimate (log intensity, higher = more binding, comparable within an allelic series) | 8.51 upbm affinity estimate (log intensity, higher = more binding, comparable within an allelic series)
CTAATTAA | 13.8 upbm affinity estimate (log intensity, higher = more binding, comparable within an allelic series) | 13.4 upbm affinity estimate (log intensity, higher = more binding, comparable within an allelic series) | 14.4 upbm affinity estimate (log intensity, higher = more binding, comparable within an allelic series) | 13.6 upbm affinity estimate (log intensity, higher = more binding, comparable within an allelic series) | 13.3 upbm affinity estimate (log intensity, higher = more binding, comparable within an allelic series) | 12.3 upbm affinity estimate (log intensity, higher = more binding, comparable within an allelic series) | 8.64 upbm affinity estimate (log intensity, higher = more binding, comparable within an allelic series) | 11.1 upbm affinity estimate (log intensity, higher = more binding, comparable within an allelic series) | 11.9 upbm affinity estimate (log intensity, higher = more binding, comparable within an allelic series) | 12.9 upbm affinity estimate (log intensity, higher = more binding, comparable within an allelic series) | 12.2 upbm affinity estimate (log intensity, higher = more binding, comparable within an allelic series) | 11.2 upbm affinity estimate (log intensity, higher = more binding, comparable within an allelic series) | 12.4 upbm affinity estimate (log intensity, higher = more binding, comparable within an allelic series) | 11.6 upbm affinity estimate (log intensity, higher = more binding, comparable within an allelic series) | 12.6 upbm affinity estimate (log intensity, higher = more binding, comparable within an allelic series) | 11.4 upbm affinity estimate (log intensity, higher = more binding, comparable within an allelic series) | 8.3 upbm affinity estimate (log intensity, higher = more binding, comparable within an allelic series) | 8.61 upbm affinity estimate (log intensity, higher = more binding, comparable within an allelic series) | 12.9 upbm affinity estimate (log intensity, higher = more binding, comparable within an allelic series) | 8.84 upbm affinity estimate (log intensity, higher = more binding, comparable within an allelic series)
AGTAATTA | 13 upbm affinity estimate (log intensity, higher = more binding, comparable within an allelic series) | 12.7 upbm affinity estimate (log intensity, higher = more binding, comparable within an allelic series) | 13.8 upbm affinity estimate (log intensity, higher = more binding, comparable within an allelic series) | 13.1 upbm affinity estimate (log intensity, higher = more binding, comparable within an allelic series) | 13.4 upbm affinity estimate (log intensity, higher = more binding, comparable within an allelic series) | 12.2 upbm affinity estimate (log intensity, higher = more binding, comparable within an allelic series) | 8.6 upbm affinity estimate (log intensity, higher = more binding, comparable within an allelic series) | 10 upbm affinity estimate (log intensity, higher = more binding, comparable within an allelic series) | 11.8 upbm affinity estimate (log intensity, higher = more binding, comparable within an allelic series) | 12.8 upbm affinity estimate (log intensity, higher = more binding, comparable within an allelic series) | 11.9 upbm affinity estimate (log intensity, higher = more binding, comparable within an allelic series) | 9.52 upbm affinity estimate (log intensity, higher = more binding, comparable within an allelic series) | 11.9 upbm affinity estimate (log intensity, higher = more binding, comparable within an allelic series) | 11 upbm affinity estimate (log intensity, higher = more binding, comparable within an allelic series) | 11.6 upbm affinity estimate (log intensity, higher = more binding, comparable within an allelic series) | 10.6 upbm affinity estimate (log intensity, higher = more binding, comparable within an allelic series) | 7.94 upbm affinity estimate (log intensity, higher = more binding, comparable within an allelic series) | 8.09 upbm affinity estimate (log intensity, higher = more binding, comparable within an allelic series) | 12.7 upbm affinity estimate (log intensity, higher = more binding, comparable within an allelic series) | 8.73 upbm affinity estimate (log intensity, higher = more binding, comparable within an allelic series)
CAATTAGC | 13.2 upbm affinity estimate (log intensity, higher = more binding, comparable within an allelic series) | 12.7 upbm affinity estimate (log intensity, higher = more binding, comparable within an allelic series) | 13.5 upbm affinity estimate (log intensity, higher = more binding, comparable within an allelic series) | 13.3 upbm affinity estimate (log intensity, higher = more binding, comparable within an allelic series) | 13.1 upbm affinity estimate (log intensity, higher = more binding, comparable within an allelic series) | 11.9 upbm affinity estimate (log intensity, higher = more binding, comparable within an allelic series) | 8.26 upbm affinity estimate (log intensity, higher = more binding, comparable within an allelic series) | 9.99 upbm affinity estimate (log intensity, higher = more binding, comparable within an allelic series) | 11.5 upbm affinity estimate (log intensity, higher = more binding, comparable within an allelic series) | 12.6 upbm affinity estimate (log intensity, higher = more binding, comparable within an allelic series) | 11.8 upbm affinity estimate (log intensity, higher = more binding, comparable within an allelic series) | 9.79 upbm affinity estimate (log intensity, higher = more binding, comparable within an allelic series) | 11.9 upbm affinity estimate (log intensity, higher = more binding, comparable within an allelic series) | 10.7 upbm affinity estimate (log intensity, higher = more binding, comparable within an allelic series) | 11.7 upbm affinity estimate (log intensity, higher = more binding, comparable within an allelic series) | 10.1 upbm affinity estimate (log intensity, higher = more binding, comparable within an allelic series) | 7.57 upbm affinity estimate (log intensity, higher = more binding, comparable within an allelic series) | 7.74 upbm affinity estimate (log intensity, higher = more binding, comparable within an allelic series) | 12.8 upbm affinity estimate (log intensity, higher = more binding, comparable within an allelic series) | 8.45 upbm affinity estimate (log intensity, higher = more binding, comparable within an allelic series)
